Experimental findings from PubChem BioAssay (Tox21) are described below.

Assay [1] is described as follows: Nuclear factor erythroid 2-related factor 2/antioxidant responsive element (Nrf2/ARE) small molecule agonists: qHTS cell viability counter screen in human keratinocytes (AID 1919968; active = well fitted curve in the direction sought with a large enough effect in the repeat runs; an effect the other way counts as inactive or inconclusive; also: nearly all actives have a fitted effect of over 55% in size; also: potency is read from the fitted curve at half-maximal effect). An outline of the steps: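 Seed 1,500 KeratinoSens cells per well, then incubate 5 h at 37 C/5% CO2. Add compounds in DMSO and incubate 23 h. Add CellTiter-Fluor, wait 1 h and read fluorescence.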

Assay [2] is described as follows: Nuclear factor erythroid 2-related factor 2/antioxidant responsive element (Nrf2/ARE) small molecule agonists: luciferase reporter gene qHTS assay in human keratinocytes (AID 1919969). Also: nearly all actives have a fitted effect of over 35% in size. Also: potency is read from the fitted curve at half-maximal effect.
Assay [3] deals with Gonadotropin-releasing hormone receptor (Homo sapiens) (UniProt P30968). As to the kind of experiment: Human gonadotropin-releasing hormone receptor (GnRHR) small molecule agonists, calcium flux assay in GnRHR-HEK293 cells (AID 1920063). Also: nearly all actives have a fitted effect of over 35% in size. A digest of the protocol: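 Cells: HEK293 stably expressing human GnRHR. Steps: overnight (18 h) culture, 1 h calcium dye loading at 37 C, compound addition, kinetic fluorescence read at 480/540 nm. Each compound tested at 15 concentrations in triplicate.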

The target of assay [4] is KiSS-1 receptor (Homo sapiens) (UniProt Q969F8). Put plainly: Human kisspeptin (KISS1R) small molecule agonists, calcium flux assay in KISS1R-HEK293 cells (AID 1920064; active = well fitted curve in the direction sought with a large enough effect in the repeat runs; an effect the other way counts as inactive or inconclusive). A digest of the protocol: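 Cells plated and incubated 18 h; dye added, 1 h at 37 C; compounds in DMSO pinned in; signal read at 480/540 nm every second for 3 min. Each compound tested at 15 concentrations in triplicate.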

Assay [5] in a line: G protein-coupled receptor (GPCR) small molecule agonists, calcium flux assay: HEK293 wild type cell line counter screen (AID 1920065). An outline of the steps:
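Counter-screen of the Tox21 10K library for non-specific calcium release: dye-loaded cells received compounds in DMSO and were monitored by kinetic fluorescence (480/540 nm, 3 min). Fifteen concentrations, run in triplicate.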

Assay [6] in a line: p53 small molecule agonists, cell-based qHTS assay with human liver microsomes (AID 1963577).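 Also: p53 response element beta-lactamase reporter cells with liver microsomes plus NADPH.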 A digest of the protocol:
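In this qHTS, p53 response-element beta-lactamase cells receive test compound together with a microsome/NADPH activating system (0.5 mg/mL final each) and are incubated 16 h at 37 C before LiveBLAzer fluorescence detection.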

Assay [7] in a line: p53 small molecule agonists, cell-based qHTS assay with rat liver microsomes (AID 1963578). A digest of the protocol: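 Agonist mode in p53RE-bla reporter cells, with compounds co-incubated 16 h at 37 C alongside 0.5 mg/mL rat liver microsomes and 0.5 mg/mL NADPH (final), followed by a 2 h LiveBLAzer detection step.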
The nature of assay [8]: p53 small molecule agonists, cell-based qHTS assay with human liver microsomes: qHTS cell viability counter screen (AID 1963579). Also: nearly all actives have a fitted effect of over 45% in size. Also: potency is read from the fitted curve at half-maximal effect. A digest of the protocol:
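Metabolically activated exposure: compounds, human liver microsomes and NADPH (0.5 mg/mL final apiece) were added to p53RE-bla cells seeded 5 h earlier, left 16 h at 37 C, and then assessed for viability by CellTiter-Glo luminescence.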

Assay [9] can be described thus: p53 small molecule agonists, cell-based qHTS assay: qHTS cell viability counter screen (AID 1963581). Also: nearly all actives have a fitted effect of over 45% in size. An outline of the steps:
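Cells: HCT-116 with p53 response element-driven beta-lactamase. Treatment: 16 h, 37 C, compounds in DMSO. Read: CellTiter-Glo luminescence after 30 min RT.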

Assay [10] can be described thus: p53 small molecule agonists, cell-based qHTS assay (AID 1963582; active = well fitted activation curve with a large enough effect in the signal ratio in the repeat runs, not every such curve was filed as active; the % refers to the signal ratio). An outline of the steps:
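Quantitative HTS in p53RE-bla cells: after a 5 h settling period, compounds delivered in DMSO were left on cells for 16 h at 37 C, and reporter induction was measured as fluorescence following 2 h substrate loading.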

The target in assay [11] is 5-hydroxytryptamine receptor 2A (Homo sapiens) (UniProt P28223). As to the kind of experiment: 5-hydroxytryptamine receptor 2A (HTR2A) small molecule antagonists, cell-based qHTS assay (AID 1963586). Also: nearly all actives have a fitted effect of over 45% in size. An outline of the steps:
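Antagonist-mode intracellular calcium assay: DOI (4 nM) added after 5 min compound pre-incubation at room temperature to dye-loaded HTR2A-CHO cells. Fluorescence followed for 3 min, sampled every second.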

Assay [12] has the same target. Put plainly: 5-hydroxytryptamine receptor 2A (HTR2A) small molecule agonists, cell-based qHTS assay (AID 1963587). Also: nearly all actives have a fitted effect of over 30% in size. A digest of the protocol:
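HTR2A-CHO cells, plated 18 h at 37 C/5% CO2, dye-loaded 1 h at 37 C; compounds in DMSO added by pin tool (agonist mode). Intracellular calcium flux read as kinetic fluorescence on FDSS over 2 min at 1 s intervals.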

Assay [13] deals with Muscarinic acetylcholine receptor M1 (Homo sapiens) (UniProt P11229). As to the kind of experiment: Cholinergic receptor muscarinic 1 (CHRM1) small molecule antagonists, cell-based qHTS assay (AID 1963588). Also: nearly all actives have a fitted effect of over 40% in size. A digest of the protocol:
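CHRM1-CHO calcium-flux assay, antagonist mode. Cells were seeded 18 h, dye-loaded 1 h at 37 C and given compound for 5 min at RT, then acetylcholine was added at 50nM. FDSS fluorescence was read 3 min; 15 concentrations, three runs.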

The target is the same in assay [14]. As to the kind of experiment: Cholinergic receptor muscarinic 1 (CHRM1) small molecule agonists, cell-based qHTS assay (AID 1963589). Also: nearly all actives have a fitted effect of over 35% in size. An outline of the steps: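 Agonist-mode qHTS in CHO cells stably carrying human muscarinic M1. Intracellular calcium is tracked by fluorescence every second after compound transfer; each compound runs at 15 concentrations in three independent runs.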

Assay [15] is described as follows: cAMP Responsive Elements (CRE) small molecule agonists, cell-based qHTS assay (AID 1963590). An outline of the steps: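 Agonist mode qHTS in CRE-bla HEK 293T cells: compounds dosed from DMSO for 3 h at 37 C/5% CO2, followed by LiveBLAzer B/G FRET substrate for 2 h at room temperature.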
Assay [16] in a line: cAMP Responsive Elements (CRE) small molecule antagonists, cell-based qHTS assay (AID 1963591; active = well fitted inhibition curve with a large enough effect in the signal ratio in the repeat runs, not every such curve was filed as active; the % refers to the signal ratio). A digest of the protocol: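 Antagonist mode: test compounds are co-incubated with the adenylyl cyclase activator NKH477 (0.25 uM final) on CRE-bla HEK293T cells for 3 h at 37 °C, followed by LiveBLAzer substrate loading.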
The target of assay [17] is Beta-2 adrenergic receptor (Homo sapiens) (UniProt P07550). As to the kind of experiment: Adrenergic beta2 receptor (ADRB2) small molecule antagonists, cell-based qHTS assay (AID 1963592). Also: series mostly up to about 92 µM; nearly all actives have a fitted effect of over 50% in size. A digest of the protocol: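 Cells (CHO, stable ADRB2 overexpression) incubated 18-20hr at 37C; compounds added from DMSO; agonist mix (1nM isoproterenol, 100uM IBMX, 25uM Ro-20-1724) added; 0.5hr RT; d2-cAMP and anti-cAMP-cryptate added; 1hr RT; 665/615 nm read.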

For assay [18], the target named is D(2) dopamine receptor (Homo sapiens) (UniProt P14416). Put plainly: Dopamine D2 receptor (DRD2) small molecule agonists, cell-based qHTS assay (AID 1963594). Also: nearly all actives have a fitted effect of over 35% in size. An outline of the steps: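 HEK293 cells stably expressing DRD2 were cultured 24 h at 37 C, then given Ro20-1724 (0.1 mM final) and compounds for 10 min at room temperature. NKH477 (200nM) was then added for 30 min. cAMP was read by HTRF.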

Assay [19] has the same target. Put plainly: Dopamine D2 receptor (DRD2) small molecule antagonists, cell-based qHTS assay (AID 1963595; active = well fitted inhibition curve with a large enough effect in the signal ratio in the repeat runs, with a control signal flat; the % refers to the signal ratio). A digest of the protocol:
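In this cell-based antagonist screen, compounds act for 10 min at room temperature before a 30 min challenge with 12 nM quinpirole and 200 nM NKH477. cAMP is quantified by HTRF competition in DRD2-HEK293 cells containing 0.1 mM Ro20-1724.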

The nature of assay [20]: p53 small molecule agonists, cell-based qHTS assay with rat liver microsomes: qHTS cell viability counter screen (AID 1963580). Also: nearly all actives have a fitted effect of over 45% in size. An outline of the steps: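 In HCT-116 cells carrying a p53 response element-bla reporter, compounds were metabolically activated in situ by rat liver microsomes with NADPH over 16 h. Cell ATP content then served as the cytotoxicity measure.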

Unmarked numbers belong to inactive results. Records with an inconclusive call do not appear. Active and inactive are the calls of the source. Unless noted, calls follow the shape of the full dose curve.

Beta-2 adrenergic receptor (Homo sapiens), sequence (P07550 whole entry, looked up): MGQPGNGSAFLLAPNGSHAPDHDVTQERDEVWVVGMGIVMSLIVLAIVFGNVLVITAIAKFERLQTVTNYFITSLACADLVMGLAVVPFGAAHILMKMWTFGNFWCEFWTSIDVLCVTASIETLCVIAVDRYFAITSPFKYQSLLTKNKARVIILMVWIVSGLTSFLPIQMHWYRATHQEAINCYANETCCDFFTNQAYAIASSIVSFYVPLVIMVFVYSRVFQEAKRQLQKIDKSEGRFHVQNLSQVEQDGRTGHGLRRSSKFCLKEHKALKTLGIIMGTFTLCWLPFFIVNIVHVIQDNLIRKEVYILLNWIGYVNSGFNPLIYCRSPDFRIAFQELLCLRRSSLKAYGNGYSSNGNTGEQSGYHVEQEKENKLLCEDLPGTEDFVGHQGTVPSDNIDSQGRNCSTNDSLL
Gonadotropin-releasing hormone receptor (Homo sapiens), sequence (P30968 whole entry, looked up): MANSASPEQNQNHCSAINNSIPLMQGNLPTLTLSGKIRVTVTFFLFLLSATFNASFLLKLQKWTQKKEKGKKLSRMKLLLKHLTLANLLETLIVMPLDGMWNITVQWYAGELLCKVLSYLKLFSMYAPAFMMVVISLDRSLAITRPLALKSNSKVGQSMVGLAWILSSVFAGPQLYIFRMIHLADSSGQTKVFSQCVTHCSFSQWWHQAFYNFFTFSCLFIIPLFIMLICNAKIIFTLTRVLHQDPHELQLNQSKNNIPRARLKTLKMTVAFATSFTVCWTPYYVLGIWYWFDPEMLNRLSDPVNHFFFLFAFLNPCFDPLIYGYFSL
KiSS-1 receptor (Homo sapiens), sequence (Q969F8 whole entry, looked up): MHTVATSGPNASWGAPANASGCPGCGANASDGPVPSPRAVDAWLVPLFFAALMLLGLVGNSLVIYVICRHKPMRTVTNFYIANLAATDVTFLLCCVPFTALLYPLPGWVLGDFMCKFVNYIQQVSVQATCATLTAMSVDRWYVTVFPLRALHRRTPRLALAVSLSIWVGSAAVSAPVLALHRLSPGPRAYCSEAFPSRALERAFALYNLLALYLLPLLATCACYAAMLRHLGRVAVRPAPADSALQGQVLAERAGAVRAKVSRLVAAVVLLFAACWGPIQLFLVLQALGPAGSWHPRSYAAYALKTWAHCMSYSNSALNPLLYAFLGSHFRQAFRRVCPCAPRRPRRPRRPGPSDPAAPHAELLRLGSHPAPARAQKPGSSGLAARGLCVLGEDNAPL
5-hydroxytryptamine receptor 2A (Homo sapiens), sequence (P28223 whole entry, looked up): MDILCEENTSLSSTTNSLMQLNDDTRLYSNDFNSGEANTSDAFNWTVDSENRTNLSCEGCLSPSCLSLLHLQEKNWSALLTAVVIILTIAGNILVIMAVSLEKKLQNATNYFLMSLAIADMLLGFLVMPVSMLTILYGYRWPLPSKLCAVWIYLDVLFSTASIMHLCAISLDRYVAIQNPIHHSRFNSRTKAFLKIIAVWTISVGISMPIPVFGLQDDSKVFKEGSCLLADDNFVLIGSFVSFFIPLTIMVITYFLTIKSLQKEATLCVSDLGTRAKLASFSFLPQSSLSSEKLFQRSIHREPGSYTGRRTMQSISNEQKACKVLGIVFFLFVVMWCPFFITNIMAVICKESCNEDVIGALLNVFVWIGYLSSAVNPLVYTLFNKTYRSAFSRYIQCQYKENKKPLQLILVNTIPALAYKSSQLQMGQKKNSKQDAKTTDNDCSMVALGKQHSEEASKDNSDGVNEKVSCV
Muscarinic acetylcholine receptor M1 (Homo sapiens), sequence (P11229 whole entry, looked up): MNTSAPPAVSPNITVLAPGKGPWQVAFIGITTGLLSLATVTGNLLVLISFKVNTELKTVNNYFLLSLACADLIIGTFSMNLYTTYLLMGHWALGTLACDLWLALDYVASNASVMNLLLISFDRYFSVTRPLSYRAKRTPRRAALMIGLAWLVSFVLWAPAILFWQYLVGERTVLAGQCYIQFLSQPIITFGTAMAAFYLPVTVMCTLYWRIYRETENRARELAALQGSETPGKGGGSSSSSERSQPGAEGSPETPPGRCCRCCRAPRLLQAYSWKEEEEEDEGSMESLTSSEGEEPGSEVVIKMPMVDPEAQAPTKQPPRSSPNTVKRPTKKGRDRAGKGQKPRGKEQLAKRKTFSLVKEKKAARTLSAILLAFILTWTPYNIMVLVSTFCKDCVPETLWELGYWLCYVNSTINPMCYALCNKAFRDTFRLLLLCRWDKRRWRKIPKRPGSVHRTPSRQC
D(2) dopamine receptor (Homo sapiens), sequence (P14416 whole entry, looked up): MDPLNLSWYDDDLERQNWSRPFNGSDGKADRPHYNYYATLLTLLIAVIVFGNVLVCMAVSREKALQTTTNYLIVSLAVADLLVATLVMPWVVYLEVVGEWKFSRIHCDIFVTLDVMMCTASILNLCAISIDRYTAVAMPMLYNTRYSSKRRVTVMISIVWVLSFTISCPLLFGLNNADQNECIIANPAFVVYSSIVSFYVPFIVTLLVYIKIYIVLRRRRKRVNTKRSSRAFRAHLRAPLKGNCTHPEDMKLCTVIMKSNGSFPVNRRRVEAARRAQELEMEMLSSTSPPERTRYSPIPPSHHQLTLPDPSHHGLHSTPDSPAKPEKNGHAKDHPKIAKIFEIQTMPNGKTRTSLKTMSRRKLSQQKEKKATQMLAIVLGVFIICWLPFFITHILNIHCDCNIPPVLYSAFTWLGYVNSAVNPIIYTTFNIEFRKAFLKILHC

On to `O=C1CC2(CCCC2)CC(=O)N1`, for which the Potency result in assay [1], in [2], in [3], in assay [6], in assay [7] and in assay [8] was “inactive” throughout. Moreover, the Potency result in [9], in assay [10], in assay [11], in assay [12], in assay [13] and in [14] was “inactive” in each case. For the same compound, the Potency entry in assay [15], in [16], in assay [17], in assay [18] and in assay [19] was “inactive” throughout. Besides, the outcome in assay [4] and in [5] was inactive.
As to `C=CCCCCCCCCC(=O)OCC`, the Potency result in assay [1], in assay [2], in [3], in [6], in [7] and in [8] was “inactive” in each case. The Potency result in assay [9], in assay [10], in assay [11], in assay [12], in [13] and in [14] was “inactive” in each case. Also, the Potency entry in assay [15], in assay [16], in assay [17], in [18] and in [19] was “inactive” throughout. Also, the outcome in assay [4] and in assay [5] was inactive.
Turning to `O=C(O)c1cc(N=Nc2ccc([N+](=O)[O-])cc2)ccc1O`, the Potency in assay [1] was 26.8 µM (active). In addition, the Potency result in assay [2], in assay [3], in assay [6], in assay [7], in [8] and in assay [20] was “inactive” throughout. For the same compound, the Potency entry in assay [11], in assay [12], in [13], in assay [17], in assay [18] and in [19] was “inactive” each time. Moreover, the outcome in assay [4] and in assay [5] was inactive.
For `Clc1ccnc(Cl)n1`, the Potency entry in assay [1], in assay [3], in [6], in [7], in assay [8] and in assay [9] was “inactive” in each case. Moreover, the Potency entry in assay [10], in assay [11], in assay [12], in [13], in [14] and in [15] was “inactive” throughout. In addition, the Potency result in assay [16], in assay [17], in [18] and in assay [19] was “inactive” each time. The Potency in assay [2] was 69.6 µM (active). The result in assay [4] and in [5] was inactive.
Consider `Nc1c(CC(=O)O)cccc1C(=O)c1ccc(Br)cc1`, for which the Potency entry in assay [1], in [2], in [3], in assay [6], in assay [7] and in assay [8] was “inactive” in each case. Moreover, the Potency result in [20], in assay [17], in assay [18] and in assay [19] was “inactive” each time. The outcome in assay [4] and in assay [5] was inactive.
On to `ICCc1ccccc1`, for which the Potency entry in assay [1], in assay [3], in assay [6], in [7], in assay [20] and in assay [11] was “inactive” each time. Further, the Potency entry in assay [12], in assay [13], in assay [14], in assay [17], in assay [18] and in assay [19] was “inactive” each time. The Potency in assay [2] is 67.2 µM (active); in assay [8], 28.3 µM (active). Moreover, the result in [4] and in assay [5] was inactive.
As to `COc1ccc(C(=O)c2ccc(OC)cc2O)c(O)c1`, the Potency result in [1], in [3], in [6], in [7], in assay [8] and in assay [20] was “inactive” in each case. Further, the Potency entry in [13], in assay [14], in assay [16], in assay [17], in [18] and in [19] was “inactive” throughout. The Potency in assay [2] was 69.1 µM (active). Moreover, the outcome in [4] and in assay [5] was inactive.
